# The supplement of paper PMC4022240
# ± gives the standard deviation.
# Key:
# Assay in all cases: peptide microarray binding signal (635 nm), min-max normalized on array (fraction of array maximum); higher = stronger binding
# Settings in all cases: peptide region: H3 11-23
# [1] = molecular target: T1, HaloTag-ATRX ADD domain (163-292)
# T1 chain: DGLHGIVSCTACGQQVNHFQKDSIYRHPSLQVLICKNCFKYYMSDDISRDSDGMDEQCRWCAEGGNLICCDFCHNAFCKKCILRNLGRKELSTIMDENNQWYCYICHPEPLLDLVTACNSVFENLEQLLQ
# Procedure, shortened: (§1)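 Within each library, mean intensities of triplicate spots were min-max scaled to give the binding signal. The spots were histone 13-mer peptide–cellulose conjugates on nitrocellulose with a Cy3 tracer, blocked overnight at 4°C. They were then probed for 1 h at 4°C using biotin-labelled HaloTag reader fusions (10 nM to 1 μM) with streptavidin-Alexa Fluor 647 or rabbit histone antibodies (1:10,000 to 1:2,000) with anti-rabbit Alexa 647, and scanned at 635 nm for signal and 532 nm for misprints on an Axon GenePix 4000B.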
# [2] = molecular target: HaloTag-ING2 PHD (mouse Ing2 200-280)
# Procedure, shortened: as §1
# [3] = molecular target: anti-H3K4me3 antibody ab8580
# Procedure, shortened: as §1
# [4] = molecular target: anti-H3K9me3 antibody ab8898
# Procedure, shortened: as §1
# [5] = peptide modifications: H3K14ac H3R17me2a, binder concentration: 1:2,000 dilution
# [6] = peptide modifications: H3K14ac H3R17me2a, binder concentration: 1:10,000 dilution
# [7] = peptide modifications: H3K14me2 H3K18me1, binder concentration: 1:2,000 dilution
# [8] = peptide modifications: H3K14me2 H3K18me1, binder concentration: 1:10,000 dilution
# [9] = peptide modifications: H3K14ac H3R17me2s, binder concentration: 1:2,000 dilution
# [10] = peptide modifications: H3K14ac H3R17me2s, binder concentration: 1:10,000 dilution
# [11] = peptide modifications: H3K14ac H3K18me2, binder concentration: 1:2,000 dilution
# [12] = peptide modifications: H3K14ac H3K18me2, binder concentration: 1:10,000 dilution
# [13] = peptide modifications: H3K14me1 H3R17me2a, binder concentration: 1:2,000 dilution
# [14] = peptide modifications: H3K14me1 H3R17me2a, binder concentration: 1:10,000 dilution
# [15] = peptide modifications: H3K14ac, binder concentration: 1:2,000 dilution
# [16] = peptide modifications: H3K14ac, binder concentration: 1:10,000 dilution
# [17] = peptide modifications: H3K14me1 H3K18ac, binder concentration: 1:2,000 dilution
# [18] = peptide modifications: H3K14me1 H3K18ac, binder concentration: 1:10,000 dilution
# [19] = peptide modifications: H3K14ac H3K18me3, binder concentration: 1:2,000 dilution
# [20] = peptide modifications: H3K14ac H3K18me3, binder concentration: 1:10,000 dilution
# [21] = peptide modifications: H3K14me1 H3R17cit, binder concentration: 1:2,000 dilution
# [22] = peptide modifications: H3K14me1 H3R17cit, binder concentration: 1:10,000 dilution
# [23] = peptide modifications: H3K14me1, binder concentration: 1:2,000 dilution
# [24] = peptide modifications: H3K14me1, binder concentration: 1:10,000 dilution
binder,measurement,setting,value
TGGKAPRKQLATK [H3 11-23 T G G Kac A P Rme2a K Q L A T K],peptide microarray binding signal,"[1]; peptide modifications: H3K14ac H3R17me2a, binder concentration: 50 nM",0.00981 ± 0.001
same,peptide microarray binding signal,"[1]; peptide modifications: H3K14ac H3R17me2a, binder concentration: 500 nM",0.0127 ± 0.00086
same,peptide microarray binding signal,"[2]; peptide modifications: H3K14ac H3R17me2a, binder concentration: 10 nM",0.0112 ± 0.00063
same,peptide microarray binding signal,"[2]; peptide modifications: H3K14ac H3R17me2a, binder concentration: 100 nM",0.0221 ± 0.00099
same,peptide microarray binding signal,[3]; [5],0.00436 ± 0.00064
same,peptide microarray binding signal,[3]; [6],0.00445 ± 0.00022
same,peptide microarray binding signal,[4]; [5],0.00344 ± 0.00027
same,peptide microarray binding signal,[4]; [6],0.002479 ± 2.2e-05
TGGKAPRKQLATK [H3 11-23 T G G Kme2 A P R Kme Q L A T K],peptide microarray binding signal,"[1]; peptide modifications: H3K14me2 H3K18me1, binder concentration: 50 nM",0.00752 ± 0.0013
same,peptide microarray binding signal,"[1]; peptide modifications: H3K14me2 H3K18me1, binder concentration: 500 nM",0.0129 ± 0.00084
same,peptide microarray binding signal,"[2]; peptide modifications: H3K14me2 H3K18me1, binder concentration: 10 nM",0.013 ± 0.0021
same,peptide microarray binding signal,"[2]; peptide modifications: H3K14me2 H3K18me1, binder concentration: 100 nM",0.0405 ± 0.012
same,peptide microarray binding signal,[3]; [7],0.0136 ± 0.0009
same,peptide microarray binding signal,[3]; [8],0.00964 ± 0.0012
same,peptide microarray binding signal,[4]; [7],0.00565 ± 0.00074
same,peptide microarray binding signal,[4]; [8],0.0045 ± 0.00053
TGGKAPRKQLATK [H3 11-23 T G G Kac A P Rme2s K Q L A T K],peptide microarray binding signal,"[1]; peptide modifications: H3K14ac H3R17me2s, binder concentration: 50 nM",0.00621 ± 0.00011
same,peptide microarray binding signal,"[1]; peptide modifications: H3K14ac H3R17me2s, binder concentration: 500 nM",0.0112 ± 0.00066
same,peptide microarray binding signal,"[2]; peptide modifications: H3K14ac H3R17me2s, binder concentration: 10 nM",0.0167 ± 0.00051
same,peptide microarray binding signal,"[2]; peptide modifications: H3K14ac H3R17me2s, binder concentration: 100 nM",0.02487 ± 0.00023
same,peptide microarray binding signal,[3]; [9],0.00702 ± 0.00068
same,peptide microarray binding signal,[3]; [10],0.00628 ± 0.00011
same,peptide microarray binding signal,[4]; [9],0.00362 ± 0.00034
same,peptide microarray binding signal,[4]; [10],0.00219 ± 3.5e-05
TGGKAPRKQLATK [H3 11-23 T G G Kac A P R Kme2 Q L A T K],peptide microarray binding signal,"[1]; peptide modifications: H3K14ac H3K18me2, binder concentration: 50 nM",0.00727 ± 0.00061
same,peptide microarray binding signal,"[1]; peptide modifications: H3K14ac H3K18me2, binder concentration: 500 nM",0.0126 ± 0.00024
same,peptide microarray binding signal,"[2]; peptide modifications: H3K14ac H3K18me2, binder concentration: 10 nM",0.0171 ± 0.0046
same,peptide microarray binding signal,"[2]; peptide modifications: H3K14ac H3K18me2, binder concentration: 100 nM",0.031 ± 0.014
same,peptide microarray binding signal,[3]; [11],0.0176 ± 0.0051
same,peptide microarray binding signal,[3]; [12],0.0145 ± 0.0016
same,peptide microarray binding signal,[4]; [11],0.00399 ± 0.00012
same,peptide microarray binding signal,[4]; [12],0.00346 ± 0.0001
TGGKAPRKQLATK [H3 11-23 T G G Kme A P Rme2a K Q L A T K],peptide microarray binding signal,"[1]; peptide modifications: H3K14me1 H3R17me2a, binder concentration: 50 nM",0.00643 ± 0.00034
same,peptide microarray binding signal,"[1]; peptide modifications: H3K14me1 H3R17me2a, binder concentration: 500 nM",0.0164 ± 0.0061
same,peptide microarray binding signal,"[2]; peptide modifications: H3K14me1 H3R17me2a, binder concentration: 10 nM",0.00633 ± 0.00014
same,peptide microarray binding signal,"[2]; peptide modifications: H3K14me1 H3R17me2a, binder concentration: 100 nM",0.0122 ± 0.0012
same,peptide microarray binding signal,[3]; [13],0.00328 ± 0.0014
same,peptide microarray binding signal,[3]; [14],0.00896 ± 0.0044
same,peptide microarray binding signal,[4]; [13],0.00393 ± 0.00055
same,peptide microarray binding signal,[4]; [14],0.00398 ± 0.00069
TGGKAPRKQLATK [H3 11-23 T G G Kac A P R K Q L A T K],peptide microarray binding signal,"[1]; peptide modifications: H3K14ac, binder concentration: 50 nM",0.0069 ± 0.00019
same,peptide microarray binding signal,"[1]; peptide modifications: H3K14ac, binder concentration: 500 nM",0.032 ± 0.0024
same,peptide microarray binding signal,"[2]; peptide modifications: H3K14ac, binder concentration: 10 nM",0.0291 ± 0.0036
same,peptide microarray binding signal,"[2]; peptide modifications: H3K14ac, binder concentration: 100 nM",0.0427 ± 0.0088
same,peptide microarray binding signal,[3]; [15],0.00429 ± 0.00017
same,peptide microarray binding signal,[3]; [16],0.00314 ± 0.00047
same,peptide microarray binding signal,[4]; [15],0.00606 ± 0.00038
same,peptide microarray binding signal,[4]; [16],0.00392 ± 0.00032
TGGKAPRKQLATK [H3 11-23 T G G Kme A P R Kac Q L A T K],peptide microarray binding signal,"[1]; peptide modifications: H3K14me1 H3K18ac, binder concentration: 50 nM",0.00715 ± 0.00026
same,peptide microarray binding signal,"[1]; peptide modifications: H3K14me1 H3K18ac, binder concentration: 500 nM",0.014 ± 0.00051
same,peptide microarray binding signal,"[2]; peptide modifications: H3K14me1 H3K18ac, binder concentration: 10 nM",0.014 ± 0.0016
same,peptide microarray binding signal,"[2]; peptide modifications: H3K14me1 H3K18ac, binder concentration: 100 nM",0.0363 ± 0.0088
same,peptide microarray binding signal,[3]; [17],0.007 ± 0.001
same,peptide microarray binding signal,[3]; [18],0.00331 ± 0.0003
same,peptide microarray binding signal,[4]; [17],0.00159 ± 1.9e-05
same,peptide microarray binding signal,[4]; [18],0.00127 ± 3.4e-05
TGGKAPRKQLATK [H3 11-23 T G G Kac A P R Kme3 Q L A T K],peptide microarray binding signal,"[1]; peptide modifications: H3K14ac H3K18me3, binder concentration: 50 nM",0.00953 ± 0.0014
same,peptide microarray binding signal,"[1]; peptide modifications: H3K14ac H3K18me3, binder concentration: 500 nM",0.00948 ± 0.00024
same,peptide microarray binding signal,"[2]; peptide modifications: H3K14ac H3K18me3, binder concentration: 10 nM",0.00841 ± 0.00063
same,peptide microarray binding signal,"[2]; peptide modifications: H3K14ac H3K18me3, binder concentration: 100 nM",0.0201 ± 0.0018
same,peptide microarray binding signal,[3]; [19],0.931 ± 0.11
same,peptide microarray binding signal,[3]; [20],0.499 ± 0.075
same,peptide microarray binding signal,[4]; [19],0.0555 ± 0.018
same,peptide microarray binding signal,[4]; [20],0.016 ± 0.00022
TGGKAPRKQLATK [H3 11-23 T G G Kme A P Rcit K Q L A T K],peptide microarray binding signal,"[1]; peptide modifications: H3K14me1 H3R17cit, binder concentration: 50 nM",0.00351 ± 0.00027
same,peptide microarray binding signal,"[1]; peptide modifications: H3K14me1 H3R17cit, binder concentration: 500 nM",0.0134 ± 0.00059
same,peptide microarray binding signal,"[2]; peptide modifications: H3K14me1 H3R17cit, binder concentration: 10 nM",0.0121 ± 0.0023
same,peptide microarray binding signal,"[2]; peptide modifications: H3K14me1 H3R17cit, binder concentration: 100 nM",0.0268 ± 0.0021
same,peptide microarray binding signal,[3]; [21],0.00151 ± 0.00025
same,peptide microarray binding signal,[3]; [22],0.00223 ± 0.00013
same,peptide microarray binding signal,[4]; [21],0.00267 ± 0.00024
same,peptide microarray binding signal,[4]; [22],0.00271 ± 0.00023
TGGKAPRKQLATK [H3 11-23 T G G Kme A P R K Q L A T K],peptide microarray binding signal,"[1]; peptide modifications: H3K14me1, binder concentration: 50 nM",0.00646 ± 0.00024
same,peptide microarray binding signal,"[1]; peptide modifications: H3K14me1, binder concentration: 500 nM",0.0181 ± 0.002
same,peptide microarray binding signal,"[2]; peptide modifications: H3K14me1, binder concentration: 10 nM",0.00567 ± 0.00017
same,peptide microarray binding signal,"[2]; peptide modifications: H3K14me1, binder concentration: 100 nM",0.0256 ± 0.0033
same,peptide microarray binding signal,[3]; [23],0.0023 ± 0.00025
same,peptide microarray binding signal,[3]; [24],0.00108
same,peptide microarray binding signal,[4]; [23],0.004 ± 0.00032
same,peptide microarray binding signal,[4]; [24],0.00346 ± 0.00012
